# BoNT-A LC inh2: BoNT A light chain protease inhibition; multiplex microsphere protease substrate cleavage, flow cytometry; inhibition, % at 10 µM; hit rate 0.17% among 360,000; AID 588499; also: plate controls were buffer without enzyme for full effect and enzyme alone for no effect
# Autofluor counter: flagged as autofluorescent in microsphere protease counterscreen; compound autofluorescence counterscreen, microsphere flow cytometry; hits give high values; fluorescence intensity (test concentration not listed); hit rate 3.1% among 360,000; in the data active = fluorescence intensity above about 16000; inconclusive = no clear call, values can overlap the other calls
# Anthrax LF prot: anthrax lethal factor protease inhibition; P15917; inhibition, % at 10 µM; AID 588501; hit rate 0.12% among 360,000; multiplex microsphere protease cleavage assay, LF; also: plate controls were buffer without enzyme for full effect and enzyme alone for no effect
# BoNT F protease: blocks Botulinum neurotoxin F light chain protease. Multiplex microsphere protease cleavage assay, flow cytometry. inhibition, % at 10 µM. hit rate 0.22% among 360,000. AID 588497; in the data active = inhibition above about 35%, passing the limit was not always enough; inconclusive = no clear call, values can overlap the other calls; also: plate controls were buffer without enzyme for full effect and enzyme alone for no effect
# MazEF act: increases E. coli MazEF RNase cleavage of RNA | FAM/BHQ RNA-DNA oligo cleavage fluorescence, 5 h | activation, % at 20 µM | hit rate 0.32% among 350,000 | AID 504720; in the data active = activation above about 50%
# * marks the source's active call; other numbers are inactive results; i = inactive; ? = inconclusive; nt = not tested or not shown. In the library only some 3.7% were active in any assay of this set; here they are far more common. Rule as the data show it, unless noted: active = inhibition above about 30%; inconclusive = no clear call, values can overlap the other calls; inactive = below that.
SMILES,BoNT-A LC inh2,Autofluor counter,Anthrax LF prot,BoNT F protease,MazEF act
COC(=O)Cn1c2nc3ccccc3nc2c2cccc(C)c21,11,3033,2,8,-2
CNC(=O)CCCc1nc(-c2ccccc2Cl)no1,-6,17469*,-5,-10,-5
Oc1ccccc1C1=Nc2ccccc2N=C(c2ccco2)C1,0,9950,-5,-5,56*
O=C([C@@H]1CCCN1C1=NS(=O)(=O)c2ccccc21)N1CCN(c2ccccc2)CC1,0,3744,-2,5,-7
COC(=O)C1=NN(c2ccc(C)cc2)C2(S1)SC(C(C)=O)=C(C)N2c1ccccc1 (centres undefined),-3,23648*,-5,-7,0
CCn1cc2nc(SCC(=O)Nc3ccc(OC)cc3OC)n(Cc3ccc(OC)cc3)c(=O)c2n1,-3,3671,-8,0,2
O=C(c1ccc(Cn2cc(Cl)cn2)cc1)N1CCN(c2ccccc2)CC1,-1,9205,-10,-8,-3
CC1CCN(C(=O)CSc2nnc(CN3CCOCC3)n2-c2ccccc2)CC1,-3,21833*,0,-4,-4
Cc1ccccc1N(CC(=O)NC1CCCC1)C(=O)CS(=O)CC(=O)Nc1ccc2c(c1)OCO2 (centres undefined),2,20092*,1,2,-1
OCCNc1ncnc2c1ncn2[C@H]1CN(C2CCCC2)C[C@@H](CO)O1,0,4171,-2,-10,nt
Cc1onc(-c2ccccc2Cl)c1C(=O)O/N=C(\N)c1ccccc1,-40,16593*,-8,-63,6
CC(Oc1ccccc1F)C(=O)NNC(=O)Cc1ccc(S(=O)(=O)N2CCOCC2)s1 (centres undefined),100*,6061,109*,86*,1
CCOC(=O)Cn1c(=O)c2c(nc(Br)n2CC(=O)OCC)n(C)c1=O,0,2412,-2,-2,10
O=C(OCCN1C(=O)c2cccc3c(N4CCOCC4)ccc(c23)C1=O)c1ccc(Cl)cc1Cl,51*,4710,24,19,-802
O=C(/C=C/[C@H]1O[C@@H](n2ccc(=O)[nH]c2=O)[C@H](O)[C@@H]1O)NCCN1CCCCC1,-2,4212,-1,-31,nt
COCCN1CSC(=S)N(Cc2ccco2)C1,4,21084*,0,6,1
Oc1ccccc1OCc1nc2ccccc2s1,2,22098*,-4,0,1
CC(NC(=O)C1CCC(=O)N1Cc1ccccc1Cl)c1ccccc1 (centres undefined),1,4075,-7,31,4
CCCCn1nnnc1C(c1ccccc1)N1CCN(C/C=C/c2ccccc2)CC1 (centres undefined),-4,5955,-6,-35,nt
Cn1ccc2c(-c3ccc(C(F)(F)F)cc3)cc3c(c21)C1CCC3O1 (centres undefined),1,5675,-3,6,nt
O=C(NCc1cccnc1)c1cc2ccccc2oc1=O,1,22899*,-1,1,2
CCN(CC)C(=O)CSc1nnc(CCNC(=O)OC(C)(C)C)o1,0,23519*,0,-1,0
COCCN(Cc1ccccc1)C(=O)c1cccc(S(=O)(=O)N2CCN(Cc3ccccc3)CC2)c1,0,3972,3,2,6
O=C(COc1ccc(F)cc1)N/N=C/c1cccc2cccnc12,2,?,6,10,2
Cc1ccc(S(=O)(=O)Nc2ccccc2F)cc1C(=O)NCCCN1CCCC1=O,-1,22774*,-2,-1,3
SMILES,BoNT-A LC inh2,Autofluor counter,Anthrax LF prot,BoNT F protease,MazEF act
CN(c1ccccc1C(=O)Nc1ccc(S(=O)(=O)N2CCCCC2)cc1)S(C)(=O)=O,-2,20379*,1,-7,2
Cc1nc2ccccn2c1CN(C)C(=O)C1CCC(=O)N(Cc2cccc(F)c2)C1 (centres undefined),2,5410,-2,15,8
S=c1nc(Cc2ccc(Cl)cc2)[nH]c2ccccc12,0,3395,5,4,-1
O=c1c(O)c(-c2cccs2)oc2ccc(Cl)cc12,35*,9623,32*,16,-630
O=C(CSc1nnc2scc(-c3ccccc3)n12)Nc1nsc(-c2ccccc2)n1,1,20413*,0,2,-10
O=C(N/N=C/c1c(Cl)cccc1Cl)c1cccc(F)c1,0,10858,0,-7,17
CC(=O)Nc1ccc(NC(=O)c2cc(C)nn2-c2ccccc2)cc1,?,22454*,0,-3,-3
Cc1occc1C(=O)N/N=C/c1c[nH]c2ccccc12,-1,22938*,-8,-5,2
COc1ccc(-c2cn[nH]c2N)c(OC)c1,7,17696*,-17,4,2
Cc1nnc(SCC(=O)N2CCOCC2)n1C,0,2957,-3,-3,1
Cc1ccc(CNC(=O)C(OC(=O)c2ccco2)C(C)C)cc1 (centres undefined),-1,11765,-4,-12,-2
Cc1cc(C)c2c(CN3CCN(CCO)CC3)cc(=O)oc2c1,0,23234*,0,-1,1
COc1ccc(CCNC(=O)CCC(=O)n2ncc3ccc(Cl)cc32)cc1OC,-1,6077,-1,-1,-5
COCCNC(=O)COc1cc(=O)n(C)c2ccccc12,0,16570*,-1,-4,-3
Oc1ccc(-n2nnnc2SCc2ccccc2Br)cc1,-1,3610,10,-10,-23
N#CCCn1cc(C(N)=O)c(-c2ccc3ccccc3c2)n1,1,3976,19,-28,2
CC(Sc1nnnn1C)C(=O)Nc1ccccc1 (centres undefined),1,4532,-1,5,-20
CCCOc1cccc(C(=O)N(Cc2ccc(OC)c(OC)c2)C2CCS(=O)(=O)C2)c1 (centres undefined),-1,23243*,-2,-3,-10
Cc1cccc2cc(C(c3nnnn3Cc3ccccc3)N3CCCc4ccccc43)c(=O)[nH]c12 (centres undefined),?,23808*,5,2,2
Cn1nc(-c2ccccc2)c(C(O)c2ccc(Cl)cc2)c1Cl (centres undefined),-1,24423*,-1,-2,4
O=C(COc1ccc(Cl)cc1)N(Cc1ccccc1)c1nc(-c2ccccc2)cs1,-1,5339,-2,-19,-6
CCOC(=O)C1=C(C(F)(F)F)Nc2ncnn2C1c1ccc(OC)c(OC)c1OC (centres undefined),0,2478,-1,-5,0
Nc1nnc(CC(=O)N/N=C/c2ccc(-c3ccc(F)cc3)o2)s1,4,4152,?,38*,4
CCn1c(SCC(=O)OC)nnc1-c1ccc(C)cc1,-1,4594,4,-2,-8
O=C(Nc1ccc(Cl)cc1Cl)NC1CCCC1,-1,2382,-2,-13,5
Cc1cc(Cl)ccc1Oc1nc(-c2ccc(F)cc2)ccc1C#N,?,22004*,-1,0,8
COc1ccc(-c2oc3c(c2C(=O)OCCCO)C(OCCCCCO)CCC3)cc1 (centres undefined),0,5511,-10,-10,nt
O=C(c1cc(-c2ccco2)on1)N1CCN(C(c2ccccc2)c2ccccc2)CC1,4,21890*,-6,2,-31
Cc1ccccc1-n1nnnc1-c1ccccc1,-3,23616*,-2,-2,4
CN(Cc1ccccc1)c1ncnc2c1cnn2-c1ccccc1,4,22100*,-2,5,-7
